The list is not random: actives were taken first. Their share in the collection is about 8%.
Lassa entry inh: qHTS for Inhibitors of binding or entry into cells for Lassa Virus | Potency, µM (highest dose often 37.9 µM), hits mostly inhibitors | hit rate 1.2% among 300,000 | AID 540256, 2011 | Lassa virus pseudotype entry inhibition, cell reporter; calls by dose curve; tested in HEK293 cells; further: nearly all actives have a fitted effect of over 50% in size
MARV entry inh: qHTS for inhibitors of binding or entry into cells for Marburg Virus | Marburg virus pseudotyped entry inhibition, cell reporter | Potency, µM (top dose mostly 37.8 µM), hits mostly inhibitors | hit rate 1.8% among 300,000 | AID 540276, 2011; calls by dose curve; tested in HEK293 cells
HCMV inh: qHTS Assay for inhibitors of the human cytomegalovirus (HCMV) | HFF cells, HCMV-luciferase reporter, 72 h; active compounds read low | activity change, negative = inhibition, % at 57.5 µM | hit rate 4.5% among 410,000 | AID 1259415, 2018; in the data active means activity change below about -60%; inconclusive means no clear call, values can overlap the other calls; inactive means above about -39%
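Compounds were evaluated in HFFs infected with an HCMV luciferase reporter virus (MOI 1 PFU/cell). Luciferase in lysates collected 72 h post infection served as the replication measure.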
FMDV antiviral: High Throughput Screening for Foot and Mouth Disease Virus Antivirals | AID 1159524, 2015 | Potency, µM (doses to about 57.9 µM), hits mostly inhibitors | hit rate 1.2% among 410,000 | FMDV antiviral cell-based qHTS; calls by dose curve; tested in HEK293T cells; further: read-out not given here; nearly all actives have a fitted effect of over 45% in size
HCV inh: qHTS Assay for Inhibitors of Hepatitis C Virus (HCV). AID 651820, 2012. Huh7.5.1 HCVcc-Cre infection, luciferase reporter, 44 h. Potency, µM (highest dose often 41.8 µM), usual class: inhibitors. hit rate 3.4% among 340,000
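A cell-based infection assay in which seeded cells (1,000 per well) receive test compound after 4 h, are inoculated with HCVcc-Cre at approximately 0.5 moi, and are incubated 44 h before luminescence detection.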
SARS PLpro yeast: qHTS of Yeast-based Assay for SARS-CoV PLP; S. cerevisiae expressing SARS-CoV PLpro, growth rescue; Potency, µM (series often up to 32.9 µM), hits mostly activators; hit rate 0.19% among 330,000; AID 485353, 2010; calls by dose curve; further: nearly all actives have a fitted effect of over 55% in size
HCV inh confirm: qHTS Assay for Inhibitors of Hepatitis C Virus (HCV): Confirmation Assay for Cherry-picked Compounds. Potency, µM (doses to about 41.8 µM), usual class: inhibitors. hit rate 78% among 640. AID 720575, 2013. HCVcc-Cre infectious virus cell assay, luciferase, inhibition. shares compounds with HCV inh; further: nearly all actives have a fitted effect of over 80% in size
HCV cytotox: qHTS Assay for Inhibitors of Hepatitis C Virus (HCV): Cytotoxicity Counterscreen for Cherry-picked Compounds | HCV host cell line cytotoxicity counterscreen | hit rate 22% among 640 | Potency, µM (doses to about 41.8 µM), most hits filed as inhibitors | shares compounds with HCV inh | AID 720576, 2013;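 further: 44 h compound exposure; nearly all actives have a fitted effect of over 55% in size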
Large screens that a line does not name were inactive (follow-up assays come after a bar, where shown). Unless noted, the call rests on the fitted dose curve; in most records, active means well fitted curve in the direction sought with a large enough effect; inconclusive means small, poorly fitted or top-dose-only effect, or another doubt; inactive means no such curve, though single readings can be large; an effect the other way counts as inactive or inconclusive.

c1cncc(-c2nc(N3CCCCCC3)c3ccccc3n2)c1	Lassa entry inh inconclusive, MARV entry inh inconclusive, FMDV antiviral inconclusive, HCV inh inconclusive
Cc1cccc(Nc2nc(-c3c(C)nc4ccccn34)cs2)c1	Lassa entry inh inconclusive, MARV entry inh inconclusive, HCMV inh -94.5, HCV inh 2.51µM (no result: FMDV antiviral) | HCV inh confirm 14.1µM | HCV cytotox 25µM
CCN(Cc1ccccc1)c1ccc(/C=N/NC(=O)c2cccc(S(=O)(=O)N3CCOCC3)c2)cc1	Lassa entry inh inconclusive, MARV entry inh inconclusive, HCMV inh inconclusive, FMDV antiviral inconclusive, HCV inh inconclusive | HCV inh confirm 5.6µM | HCV cytotox inactive
N=c1c(C(=O)NCc2ccco2)cc2c(=O)n3ccccc3nc2n1Cc1ccccc1	MARV entry inh inconclusive, HCV inh 3.16µM | HCV inh confirm 3.53µM | HCV cytotox inconclusive
O=C(Nc1ccc(Br)cc1F)c1ccc2nc(CCc3ccccc3)oc2c1	none (no result: MARV entry inh, HCV inh, SARS PLpro yeast)
COc1cc(/C=N/n2nnnc2Nc2ccccc2)cc(OC)c1OC	MARV entry inh inconclusive, HCV inh inconclusive (no result: HCMV inh) | HCV inh confirm inconclusive | HCV cytotox inactive
COc1ccc(CNc2ncnc3cc(Cl)ccc23)cc1	Lassa entry inh inconclusive, MARV entry inh inconclusive, HCMV inh -65, FMDV antiviral inconclusive, HCV inh 8.9µM | HCV inh confirm 25µM | HCV cytotox inconclusive
CCOC(=O)c1ccccc1NC(=O)Cn1c(=O)n(Cc2nc(-c3ccccc3)no2)c(=O)c2ccccc21	none (no result: MARV entry inh, HCV inh, SARS PLpro yeast)
COc1ccc(NC(=O)c2cccc(S(=O)(=O)N3CCN(c4ccccc4)CC3)c2)c(OC)c1	MARV entry inh inconclusive, HCV inh inconclusive | HCV inh confirm 22.3µM | HCV cytotox inactive
CC(C)c1ccc(NC(=O)N[C@H]2CC[C@@]34CCCN3C(=O)CCC[C@H]4[C@H]2C)cc1	none (no result: Lassa entry inh, MARV entry inh, FMDV antiviral, HCV inh, SARS PLpro yeast)
Cc1nn2c(NCCCN(C)C)c3c(nc2c1-c1ccccc1)CCCC3	Lassa entry inh inconclusive, MARV entry inh 7.1µM, HCV inh 2µM | HCV inh confirm 7µM | HCV cytotox inactive
COc1nc(Nc2nc3ccccc3c(=O)[nH]2)nc2ccc(C)cc12	HCMV inh -100.3, HCV inh 3.16µM (no result: Lassa entry inh, MARV entry inh) | HCV inh confirm 7.05µM | HCV cytotox inconclusive
COc1ccc(NC(=O)Cn2c(=O)oc3cc(S(=O)(=O)N4CCC(C)CC4)ccc32)c(OC)c1	MARV entry inh inconclusive, FMDV antiviral inconclusive (no result: HCV inh, SARS PLpro yeast)
CCOC(=O)c1cccc(NC(=O)c2ccc3nc(CCc4ccccc4)oc3c2)c1	none (no result: MARV entry inh, HCV inh, SARS PLpro yeast)
CC1(c2ccc(OCC#N)cc2)C=C(c2ccc(OCC#N)cc2)n2nc(C(F)(F)F)nc2N1 (centres undefined)	Lassa entry inh inconclusive, MARV entry inh inconclusive, HCMV inh -69, FMDV antiviral inconclusive, HCV inh 8.9µM | HCV inh confirm 22µM | HCV cytotox inactive
c1ccc(Nc2nc(-c3ccncc3)nc3ccccc23)cc1	MARV entry inh inconclusive, FMDV antiviral inconclusive, HCV inh inconclusive | HCV inh confirm 4.99µM | HCV cytotox inactive
O=C(O)CC(NS(=O)(=O)c1ccc(Br)s1)c1ccccc1 (centres undefined)	none (no result: MARV entry inh, HCV inh, SARS PLpro yeast)
Cc1csc(NC(=O)C2CCN(S(=O)(=O)c3cccs3)CC2)n1	MARV entry inh inconclusive, HCMV inh inconclusive, FMDV antiviral inconclusive, HCV inh inconclusive
N[C@H](Cc1cccc(-c2ccccc2CP(=O)(O)O)c1)C(=O)O	none (no result: Lassa entry inh, HCMV inh, FMDV antiviral, HCV inh, SARS PLpro yeast)
CCC(CO)Oc1cc(NC(=O)c2ccccc2)c2ncn(C(C)C)c2c1 (centres undefined)	HCV inh inconclusive (no result: Lassa entry inh, MARV entry inh)
CC1=C(Br)C2=C(CC1)NC(=O)/C2=N\N1C(=O)C2CCCCC2C1=O (centres undefined)	none (no result: Lassa entry inh, HCMV inh, FMDV antiviral, HCV inh, SARS PLpro yeast)
